Experimental data as given in ChEMBL document CHEMBL2218924, “A broad activity screen in support of a chemogenomic map for kinase signalling research and drug discovery” (Biochem J, 2013).

Tests used:
[1] = molecular target: T1, Testis-specific serine/threonine-protein kinase 1 (Homo sapiens) (UniProt Q9BXA7); conditions: at 1 µM
T1 sequence (whole entry): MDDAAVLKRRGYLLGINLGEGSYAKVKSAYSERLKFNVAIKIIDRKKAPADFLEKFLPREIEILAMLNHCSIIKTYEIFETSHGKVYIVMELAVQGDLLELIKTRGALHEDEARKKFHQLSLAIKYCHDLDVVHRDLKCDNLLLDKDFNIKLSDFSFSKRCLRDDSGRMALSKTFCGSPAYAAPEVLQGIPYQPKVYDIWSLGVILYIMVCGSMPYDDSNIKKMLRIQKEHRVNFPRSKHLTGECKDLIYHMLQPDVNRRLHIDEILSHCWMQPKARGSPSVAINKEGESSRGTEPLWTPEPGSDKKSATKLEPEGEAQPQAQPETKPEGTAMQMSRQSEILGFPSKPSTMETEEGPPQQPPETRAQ

[2] = molecular target: T1, Testis-specific serine/threonine-protein kinase 1 (Homo sapiens); conditions: at 10 µM
[3] = molecular target: T2, Testis-specific serine/threonine-protein kinase 2 (Homo sapiens) (UniProt Q96PF2); conditions: at 10 µM
T2 sequence (whole entry): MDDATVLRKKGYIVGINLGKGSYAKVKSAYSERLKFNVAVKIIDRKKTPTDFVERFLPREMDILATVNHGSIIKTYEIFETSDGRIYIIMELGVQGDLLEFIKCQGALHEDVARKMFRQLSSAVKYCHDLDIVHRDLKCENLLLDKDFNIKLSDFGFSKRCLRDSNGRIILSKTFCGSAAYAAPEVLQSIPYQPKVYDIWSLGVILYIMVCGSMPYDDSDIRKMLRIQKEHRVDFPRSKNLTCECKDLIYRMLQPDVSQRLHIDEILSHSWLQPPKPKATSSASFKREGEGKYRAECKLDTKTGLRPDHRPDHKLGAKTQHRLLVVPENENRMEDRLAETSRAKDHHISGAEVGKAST

[4] = molecular target: T3, Tyrosine-protein kinase Tec (Homo sapiens) (UniProt P42680); conditions: at 1 µM
T3 sequence (whole entry): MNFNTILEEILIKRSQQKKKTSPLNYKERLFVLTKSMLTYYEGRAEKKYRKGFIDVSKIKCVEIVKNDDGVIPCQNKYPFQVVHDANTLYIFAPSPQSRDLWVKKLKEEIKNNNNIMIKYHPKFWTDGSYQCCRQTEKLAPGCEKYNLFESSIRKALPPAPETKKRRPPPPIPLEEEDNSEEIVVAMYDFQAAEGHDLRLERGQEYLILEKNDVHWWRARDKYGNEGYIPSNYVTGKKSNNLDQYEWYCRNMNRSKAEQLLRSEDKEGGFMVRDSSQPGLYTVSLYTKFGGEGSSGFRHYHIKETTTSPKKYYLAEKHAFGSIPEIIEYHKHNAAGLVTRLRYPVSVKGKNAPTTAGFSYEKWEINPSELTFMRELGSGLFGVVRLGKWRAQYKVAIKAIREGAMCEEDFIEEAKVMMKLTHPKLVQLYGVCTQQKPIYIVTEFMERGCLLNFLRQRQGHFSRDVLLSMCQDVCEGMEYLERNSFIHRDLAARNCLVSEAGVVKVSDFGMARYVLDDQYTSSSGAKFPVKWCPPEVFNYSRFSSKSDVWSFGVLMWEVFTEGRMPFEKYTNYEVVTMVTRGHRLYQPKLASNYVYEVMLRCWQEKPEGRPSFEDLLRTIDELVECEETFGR

[5] = molecular target: T3, Tyrosine-protein kinase Tec (Homo sapiens); conditions: at 10 µM
[6] = molecular target: Angiopoietin-1 receptor (Homo sapiens) (UniProt Q02763); conditions: at 10 µM
[7] = molecular target: High affinity nerve growth factor receptor (Homo sapiens) (UniProt P04629); conditions: at 1 µM
[8] = molecular target: High affinity nerve growth factor receptor (Homo sapiens) (UniProt P04629); conditions: at 10 µM
[9] = molecular target: BDNF/NT-3 growth factors receptor (Homo sapiens) (UniProt Q16620); conditions: at 1 µM
[10] = molecular target: BDNF/NT-3 growth factors receptor (Homo sapiens) (UniProt Q16620); conditions: at 10 µM
[11] = molecular target: T4, Tyrosine-protein kinase TXK (Homo sapiens) (UniProt P42681); conditions: at 1 µM
T4 sequence (whole entry): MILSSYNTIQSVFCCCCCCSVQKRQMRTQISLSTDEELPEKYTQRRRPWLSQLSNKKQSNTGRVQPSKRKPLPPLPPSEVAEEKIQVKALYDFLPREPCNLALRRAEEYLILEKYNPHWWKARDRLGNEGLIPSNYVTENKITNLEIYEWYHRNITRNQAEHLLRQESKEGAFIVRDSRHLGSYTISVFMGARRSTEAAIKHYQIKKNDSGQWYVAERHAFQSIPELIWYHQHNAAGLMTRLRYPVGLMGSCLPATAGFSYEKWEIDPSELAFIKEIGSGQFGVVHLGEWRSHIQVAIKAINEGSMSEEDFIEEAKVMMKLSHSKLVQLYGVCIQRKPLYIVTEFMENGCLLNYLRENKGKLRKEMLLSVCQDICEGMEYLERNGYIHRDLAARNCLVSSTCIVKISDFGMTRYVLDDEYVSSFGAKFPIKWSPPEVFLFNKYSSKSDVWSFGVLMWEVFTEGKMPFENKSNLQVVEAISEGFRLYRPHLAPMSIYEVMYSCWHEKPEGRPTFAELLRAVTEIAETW

[12] = molecular target: T4, Tyrosine-protein kinase TXK (Homo sapiens); conditions: at 10 µM
[13] = molecular target: T5, Serine/threonine-protein kinase ULK2 (Homo sapiens) (UniProt Q8IYT8); conditions: at 1 µM
T5 sequence (whole entry): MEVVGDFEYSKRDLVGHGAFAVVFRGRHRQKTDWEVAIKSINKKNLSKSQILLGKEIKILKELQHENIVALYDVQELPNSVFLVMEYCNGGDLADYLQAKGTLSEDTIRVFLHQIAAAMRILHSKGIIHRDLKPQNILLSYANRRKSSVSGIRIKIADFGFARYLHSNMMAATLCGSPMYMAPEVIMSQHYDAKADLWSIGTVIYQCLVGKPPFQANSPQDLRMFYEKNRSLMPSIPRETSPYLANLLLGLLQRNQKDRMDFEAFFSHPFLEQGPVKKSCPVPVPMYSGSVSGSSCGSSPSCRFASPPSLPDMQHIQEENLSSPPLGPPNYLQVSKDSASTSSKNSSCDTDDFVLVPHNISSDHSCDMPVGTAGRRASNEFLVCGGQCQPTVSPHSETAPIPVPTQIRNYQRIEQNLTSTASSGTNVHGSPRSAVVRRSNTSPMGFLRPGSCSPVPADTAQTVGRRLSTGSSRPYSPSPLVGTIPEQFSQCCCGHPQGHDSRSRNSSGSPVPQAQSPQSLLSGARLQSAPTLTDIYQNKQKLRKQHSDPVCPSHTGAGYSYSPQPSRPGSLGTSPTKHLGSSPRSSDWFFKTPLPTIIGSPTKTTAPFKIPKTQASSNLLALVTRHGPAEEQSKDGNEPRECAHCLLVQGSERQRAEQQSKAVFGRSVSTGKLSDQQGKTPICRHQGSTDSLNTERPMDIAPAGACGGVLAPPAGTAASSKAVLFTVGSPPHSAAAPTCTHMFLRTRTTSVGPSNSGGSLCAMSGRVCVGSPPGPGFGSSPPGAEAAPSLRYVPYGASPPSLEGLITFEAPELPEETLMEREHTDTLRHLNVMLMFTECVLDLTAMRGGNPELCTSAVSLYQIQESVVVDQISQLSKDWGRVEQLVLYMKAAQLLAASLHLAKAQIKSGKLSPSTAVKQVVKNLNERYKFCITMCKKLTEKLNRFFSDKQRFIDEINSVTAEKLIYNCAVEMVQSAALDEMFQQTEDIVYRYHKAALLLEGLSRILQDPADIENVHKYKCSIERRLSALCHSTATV

[14] = molecular target: T6, Serine/threonine-protein kinase ULK3 (Homo sapiens) (UniProt Q6PHR2); conditions: at 1 µM
T6 sequence (whole entry): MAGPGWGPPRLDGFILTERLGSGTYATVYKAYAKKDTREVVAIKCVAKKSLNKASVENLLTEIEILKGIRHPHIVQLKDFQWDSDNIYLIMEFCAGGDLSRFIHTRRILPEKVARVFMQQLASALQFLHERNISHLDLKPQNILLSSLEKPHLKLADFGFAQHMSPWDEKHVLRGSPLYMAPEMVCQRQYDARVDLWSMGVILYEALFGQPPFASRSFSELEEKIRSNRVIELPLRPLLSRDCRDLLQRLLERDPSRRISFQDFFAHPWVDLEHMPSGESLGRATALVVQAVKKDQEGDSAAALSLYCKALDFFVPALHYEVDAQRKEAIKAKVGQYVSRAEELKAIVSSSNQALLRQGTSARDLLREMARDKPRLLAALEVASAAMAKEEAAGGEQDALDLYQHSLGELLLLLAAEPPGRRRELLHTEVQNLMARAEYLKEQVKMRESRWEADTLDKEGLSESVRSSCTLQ

[15] = molecular target: T6, Serine/threonine-protein kinase ULK3 (Homo sapiens); conditions: at 10 µM
[16] = molecular target: Serine/threonine-protein kinase VRK2 (Homo sapiens) (UniProt Q86Y07); conditions: at 10 µM
[17] = molecular target: Angiopoietin-1 receptor (Homo sapiens) (UniProt Q02763); conditions: at 1 µM
[18] = molecular target: Serine/threonine-protein kinase VRK2 (Homo sapiens) (UniProt Q86Y07); conditions: at 1 µM
[19] = molecular target: Serine/threonine-protein kinase WNK2 (Homo sapiens) (UniProt Q9Y3S1); conditions: at 1 µM;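 also: residual WNK2 kinase activity expressed as percent of uninhibited control, assayed in MOPS buffer at pH 7.0 containing EDTA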
[20] = molecular target: T5, Serine/threonine-protein kinase ULK2 (Homo sapiens); conditions: at 10 µM

Angiopoietin-1 receptor (Homo sapiens), sequence (Q02763 whole entry): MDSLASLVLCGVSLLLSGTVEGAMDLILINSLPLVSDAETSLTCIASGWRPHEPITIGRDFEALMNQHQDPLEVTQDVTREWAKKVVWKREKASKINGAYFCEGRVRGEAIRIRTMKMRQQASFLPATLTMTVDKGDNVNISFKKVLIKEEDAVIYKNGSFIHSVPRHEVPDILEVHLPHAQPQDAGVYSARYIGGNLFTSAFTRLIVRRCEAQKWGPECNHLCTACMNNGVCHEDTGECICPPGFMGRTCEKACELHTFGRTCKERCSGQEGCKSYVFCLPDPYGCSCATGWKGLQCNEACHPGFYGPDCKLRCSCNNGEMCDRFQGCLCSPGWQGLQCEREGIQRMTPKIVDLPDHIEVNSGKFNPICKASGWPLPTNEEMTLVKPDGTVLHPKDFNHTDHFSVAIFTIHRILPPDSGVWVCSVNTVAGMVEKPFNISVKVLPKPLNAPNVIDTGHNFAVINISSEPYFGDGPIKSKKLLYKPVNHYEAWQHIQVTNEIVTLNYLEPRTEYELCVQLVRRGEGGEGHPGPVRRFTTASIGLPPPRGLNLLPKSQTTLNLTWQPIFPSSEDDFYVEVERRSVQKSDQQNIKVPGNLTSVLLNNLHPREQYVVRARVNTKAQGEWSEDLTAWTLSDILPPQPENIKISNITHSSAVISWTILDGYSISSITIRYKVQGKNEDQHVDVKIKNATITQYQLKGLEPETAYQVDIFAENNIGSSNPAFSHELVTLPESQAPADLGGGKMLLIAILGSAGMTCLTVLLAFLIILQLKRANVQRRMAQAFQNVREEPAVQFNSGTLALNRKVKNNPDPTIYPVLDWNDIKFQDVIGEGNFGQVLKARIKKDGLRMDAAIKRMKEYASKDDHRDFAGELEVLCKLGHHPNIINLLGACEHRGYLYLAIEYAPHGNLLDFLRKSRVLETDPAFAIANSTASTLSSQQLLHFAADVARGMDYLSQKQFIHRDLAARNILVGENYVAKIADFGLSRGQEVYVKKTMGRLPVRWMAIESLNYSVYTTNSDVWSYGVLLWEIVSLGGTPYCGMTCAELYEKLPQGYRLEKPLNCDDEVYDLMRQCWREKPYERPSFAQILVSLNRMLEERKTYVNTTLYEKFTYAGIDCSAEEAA
Serine/threonine-protein kinase WNK2 (Homo sapiens), sequence (Q9Y3S1 whole entry): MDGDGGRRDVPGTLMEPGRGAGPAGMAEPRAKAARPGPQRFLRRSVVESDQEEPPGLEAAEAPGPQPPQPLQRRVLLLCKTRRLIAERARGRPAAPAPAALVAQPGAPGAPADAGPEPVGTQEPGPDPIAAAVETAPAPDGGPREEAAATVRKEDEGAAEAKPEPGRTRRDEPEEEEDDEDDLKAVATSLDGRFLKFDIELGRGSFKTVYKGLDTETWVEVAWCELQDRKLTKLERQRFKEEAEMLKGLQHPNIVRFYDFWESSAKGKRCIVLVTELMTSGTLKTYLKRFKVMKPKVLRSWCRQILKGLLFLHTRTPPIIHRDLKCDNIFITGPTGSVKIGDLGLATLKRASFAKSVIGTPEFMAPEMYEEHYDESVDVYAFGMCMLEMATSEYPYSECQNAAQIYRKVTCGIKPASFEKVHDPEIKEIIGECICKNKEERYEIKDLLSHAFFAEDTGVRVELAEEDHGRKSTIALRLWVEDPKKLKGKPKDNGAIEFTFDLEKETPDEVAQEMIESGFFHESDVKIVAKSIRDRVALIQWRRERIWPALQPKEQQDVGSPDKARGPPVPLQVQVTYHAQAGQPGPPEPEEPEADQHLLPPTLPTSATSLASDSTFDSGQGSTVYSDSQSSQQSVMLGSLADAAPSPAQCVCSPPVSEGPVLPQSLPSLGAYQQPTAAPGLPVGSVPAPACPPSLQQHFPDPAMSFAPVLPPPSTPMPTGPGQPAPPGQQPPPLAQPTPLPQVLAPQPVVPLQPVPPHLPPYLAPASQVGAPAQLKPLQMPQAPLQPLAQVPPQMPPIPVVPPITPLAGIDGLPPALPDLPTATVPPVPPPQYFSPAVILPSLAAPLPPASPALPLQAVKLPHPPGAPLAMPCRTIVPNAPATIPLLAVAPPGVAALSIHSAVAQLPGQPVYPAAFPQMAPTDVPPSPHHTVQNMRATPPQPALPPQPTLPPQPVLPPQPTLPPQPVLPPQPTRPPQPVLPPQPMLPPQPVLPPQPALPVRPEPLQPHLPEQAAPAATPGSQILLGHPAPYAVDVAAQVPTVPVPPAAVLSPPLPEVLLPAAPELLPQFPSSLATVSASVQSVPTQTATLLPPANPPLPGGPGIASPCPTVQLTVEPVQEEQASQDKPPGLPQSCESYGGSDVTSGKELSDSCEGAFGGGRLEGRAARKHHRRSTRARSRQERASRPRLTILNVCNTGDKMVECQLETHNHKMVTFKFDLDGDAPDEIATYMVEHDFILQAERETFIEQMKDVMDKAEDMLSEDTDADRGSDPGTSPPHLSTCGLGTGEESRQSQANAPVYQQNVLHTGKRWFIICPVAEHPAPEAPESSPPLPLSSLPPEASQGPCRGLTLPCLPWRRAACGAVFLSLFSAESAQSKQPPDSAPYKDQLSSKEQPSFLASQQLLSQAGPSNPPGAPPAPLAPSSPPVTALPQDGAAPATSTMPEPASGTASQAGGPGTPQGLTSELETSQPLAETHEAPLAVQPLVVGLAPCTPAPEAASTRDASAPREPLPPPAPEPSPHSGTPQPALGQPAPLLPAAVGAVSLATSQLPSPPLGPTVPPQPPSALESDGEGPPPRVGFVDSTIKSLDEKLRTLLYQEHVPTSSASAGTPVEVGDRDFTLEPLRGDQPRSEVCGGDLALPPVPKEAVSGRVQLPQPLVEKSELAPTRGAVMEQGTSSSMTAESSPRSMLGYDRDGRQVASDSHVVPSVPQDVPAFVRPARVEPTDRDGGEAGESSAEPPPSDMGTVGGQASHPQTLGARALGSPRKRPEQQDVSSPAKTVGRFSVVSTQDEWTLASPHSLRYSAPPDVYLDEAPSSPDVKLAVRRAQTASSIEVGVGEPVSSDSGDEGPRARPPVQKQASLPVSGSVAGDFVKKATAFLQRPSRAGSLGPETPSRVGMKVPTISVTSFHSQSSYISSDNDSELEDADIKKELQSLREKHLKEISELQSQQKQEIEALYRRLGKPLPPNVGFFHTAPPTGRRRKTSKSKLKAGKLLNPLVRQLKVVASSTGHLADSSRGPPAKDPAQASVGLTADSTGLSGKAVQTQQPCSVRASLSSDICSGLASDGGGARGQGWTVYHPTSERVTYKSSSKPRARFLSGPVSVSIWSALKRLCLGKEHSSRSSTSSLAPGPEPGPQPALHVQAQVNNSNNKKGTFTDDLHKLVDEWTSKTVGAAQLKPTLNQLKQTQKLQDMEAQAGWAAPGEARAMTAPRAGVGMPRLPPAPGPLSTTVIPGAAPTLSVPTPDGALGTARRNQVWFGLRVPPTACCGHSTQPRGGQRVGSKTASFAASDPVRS
BDNF/NT-3 growth factors receptor (Homo sapiens), sequence (Q16620 32-822 limits assumed): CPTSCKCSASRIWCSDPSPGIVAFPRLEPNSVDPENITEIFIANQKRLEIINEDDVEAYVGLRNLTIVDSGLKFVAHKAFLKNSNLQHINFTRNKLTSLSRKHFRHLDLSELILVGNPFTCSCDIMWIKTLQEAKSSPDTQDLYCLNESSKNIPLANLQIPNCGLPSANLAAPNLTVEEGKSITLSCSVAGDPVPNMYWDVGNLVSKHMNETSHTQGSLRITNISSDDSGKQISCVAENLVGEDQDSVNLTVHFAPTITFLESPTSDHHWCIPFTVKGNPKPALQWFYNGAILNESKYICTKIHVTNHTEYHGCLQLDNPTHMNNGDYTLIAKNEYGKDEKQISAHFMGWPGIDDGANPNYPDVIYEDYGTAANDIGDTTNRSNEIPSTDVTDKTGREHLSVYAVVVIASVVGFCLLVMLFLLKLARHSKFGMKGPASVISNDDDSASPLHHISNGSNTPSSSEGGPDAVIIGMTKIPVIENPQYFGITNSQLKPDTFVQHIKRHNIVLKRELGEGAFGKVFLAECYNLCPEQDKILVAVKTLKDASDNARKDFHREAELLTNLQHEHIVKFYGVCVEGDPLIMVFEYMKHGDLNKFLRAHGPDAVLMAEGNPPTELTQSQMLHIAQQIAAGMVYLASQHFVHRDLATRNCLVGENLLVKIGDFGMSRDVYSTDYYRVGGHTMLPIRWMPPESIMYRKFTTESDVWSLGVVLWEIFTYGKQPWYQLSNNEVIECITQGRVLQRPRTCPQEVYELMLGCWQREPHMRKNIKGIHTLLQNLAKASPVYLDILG
High affinity nerve growth factor receptor (Homo sapiens), sequence (P04629 33-796 limits assumed): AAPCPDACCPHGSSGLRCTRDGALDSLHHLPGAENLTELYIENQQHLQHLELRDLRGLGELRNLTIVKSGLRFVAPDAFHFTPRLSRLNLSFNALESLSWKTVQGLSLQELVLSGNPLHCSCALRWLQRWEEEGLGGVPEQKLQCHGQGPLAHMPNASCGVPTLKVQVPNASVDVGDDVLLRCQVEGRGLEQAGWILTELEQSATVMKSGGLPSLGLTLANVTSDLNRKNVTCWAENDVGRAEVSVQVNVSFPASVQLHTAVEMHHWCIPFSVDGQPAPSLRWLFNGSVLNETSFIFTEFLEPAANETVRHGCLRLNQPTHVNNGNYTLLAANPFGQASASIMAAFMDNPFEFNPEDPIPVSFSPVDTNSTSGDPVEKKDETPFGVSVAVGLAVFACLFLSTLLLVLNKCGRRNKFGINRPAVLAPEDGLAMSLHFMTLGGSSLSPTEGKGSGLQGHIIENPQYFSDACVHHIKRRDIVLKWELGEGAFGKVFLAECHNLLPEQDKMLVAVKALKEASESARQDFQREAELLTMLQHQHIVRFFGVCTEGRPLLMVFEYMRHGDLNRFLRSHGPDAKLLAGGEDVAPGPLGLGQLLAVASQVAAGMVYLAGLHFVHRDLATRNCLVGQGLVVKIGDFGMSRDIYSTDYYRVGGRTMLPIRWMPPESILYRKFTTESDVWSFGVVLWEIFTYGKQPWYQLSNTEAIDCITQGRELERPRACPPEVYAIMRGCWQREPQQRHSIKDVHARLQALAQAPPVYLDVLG

Row | SMILES | residual activity [1] | residual activity [2] | residual activity [3] | residual activity [4] | residual activity [5] | residual activity [6] | residual activity [7] | residual activity [8] | residual activity [9] | residual activity [10] | residual activity [11] | residual activity [12] | residual activity [13] | residual activity [14] | residual activity [15] | residual activity [16] | residual activity [17] | residual activity [18] | residual activity [19] | residual activity [20]
1 | O=C(NC(NC(=S)Nc1ccc(F)c([N+](=O)[O-])c1)C(Cl)(Cl)Cl)C(c1ccccc1)c1ccccc1 (centres undefined) | 87% | 103% | 101% | 102% | 62% | 82% | 87% | 52% | 91% | 89% | 82% | 76% | 96% | 97% | 98% | 95% |  |  |  | 
2 | Nc1ncnc2c1c(-c1ccc(Oc3ccccc3)cc1)cn2C1CCCC1 | 94% | 86% | 93% |  |  | 3% | 26% | -1% | 44% | -9% | 18% | 1% | 98% |  | 45% | 72% | 12% | 85% (inactive) | 103% (inactive) | 
3 | O=C1C(Cl)=C(N2C(=O)CCC2=O)C(=O)c2ccccc21 | 101% | 79% | 80% | 90% | 79% | 71% | 89% | 68% | 85% | 93% | 76% | 87% |  | 87% | 97% | 98% |  | 93% (inactive) | 89% (inactive) | 
4 | O=c1cc(N2CCOCC2)oc2c1ccc1ccccc12 | 101% | 82% | 78% | 93% | 96% | 97% | 106% |  |  | 102% | 90% | 85% | 102% | 106% | 94% | 90% | 81% | 105% (inactive) | 110% (inactive) | 88%
5 | NC(=O)Nc1sc(-c2ccc(F)cc2)cc1C(N)=O | 62% | 27% | 54% |  |  | 21% |  |  | 27% | 2% |  |  | 86% | 69% | 24% | 52% | 82% | 95% (inactive) |  | 36%
6 | CCCCc1c(-c2ccc(O)cc2)[nH]c2nccnc12 | 58% | 59% | 85% |  |  |  | 61% | 12% | 67% | 45% |  |  | 87% | 73% | 31% |  |  |  |  | 93%
7 | NCCNc1ncc(C(N)=O)c(Nc2cccc(C(F)(F)F)c2)n1 | 56% | 10% |  |  |  | 49% |  |  | 47% | 29% |  | 61% |  | 82% | 24% | 43% | 100% |  | 111% (inactive) | 
8 | O=C1NC(=O)C(c2cn(CCCO)c3ncccc23)=C1c1cnccn1 | 97% | 84% | 59% | 91% | 73% | 94% | 80% | 64% | 87% | 90% | 82% | 86% |  | 93% | 92% |  | 95% |  |  | 
9 | O=C1Nc2ccc(Cl)cc2/C1=C/c1cc(Cl)c(O)c(Cl)c1 | 95% | 78% | 57% | 89% | 70% | 51% | -1% | 2% | 38% | 3% | 93% | 80% |  | 89% | 47% | 92% | 75% | 110% (inactive) |  | 
10 | O=C(O)/C=C/c1cc(Br)c(Br)c(Br)c1Br | 81% | 99% | 102% | 94% | 96% | 89% |  |  | 109% | 83% | 94% | 95% | 109% | 98% | 93% | 105% | 99% | 109% (inactive) |  | 107%
11 | c1ccc(-c2cnc(Nc3ccc(OCCN4CCCC4)cc3)s2)cc1 | 100% | 78% | 74% |  |  | 60% | 24% | 3% | 45% | 3% |  | 60% | 59% |  |  |  | 114% |  | 123% (inactive) | 16%
12 | CN(C)S(=O)(=O)c1ccc2c(c1)/C(=C/c1cc3c([nH]1)CCCC3)C(=O)N2 | 91% | 73% |  | 86% | 80% | 51% | -2% | -1% | 4% | 1% | 92% | 90% | 38% | 11% | 6% | 91% | 45% |  | 94% (inactive) | 13%
13 | COc1ccc(Cl)cc1NC(=O)Nc1cc(C)nc2ccccc12 | 95% | 87% | 88% | 93% | 55% |  | 100% | 60% |  |  |  | 60% |  |  | 96% | 94% |  | 98% (inactive) |  | 85%
